# Assay results as given in PubChem BioAssay (NCI).
# Compounds without any hit were thinned out: in the full panel of roughly 79,000, 15% have a hit. A number with no mark means an inactive call. Activity calls are given as the source filed them. No stated cut-off is given here; in the data, active means growth inhibition above about 70%; inactive means the rest.
# Columns and labels:
# [1] = NCI Yeast Anticancer Drug Screen. Data for the rad50 strain (AID 155);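 further: 0% = growth of vehicle-only cultures of the same strain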; settings: S. cerevisiae rad50 strain growth inhibition; at 50.0 µM; hits give high values
# Summary of the method: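 Genetically altered yeast (DNA repair pathway); compound treatment; growth inhibition vs vehicle ctrl.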
# [2] = NCI Yeast Anticancer Drug Screen. Data for the mec2-1 strain (AID 157); settings: S. cerevisiae mec2-1 strain, at 50.0 µM, hits give high values
# Summary of the method: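 Using mec2-1 yeast: add compound, measure growth, express inhibition versus vehicle-treated cultures.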
# [3] = NCI Yeast Anticancer Drug Screen. Data for the sgs1 mgt1 strain (AID 161);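 further: 0% = growth of cultures given vehicle only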; settings: S. cerevisiae sgs1 mgt1 strain, at 50.0 µM, hits give high values
# Summary of the method: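 Growth of a repair-deficient yeast mutant was monitored after compound treatment and expressed as inhibition relative to vehicle-treated cultures.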
# [4] = NCI Yeast Anticancer Drug Screen. Data for the cln2 rad14 strain (AID 165);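 further: 0% = growth equal to vehicle treated cultures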; settings: S. cerevisiae cln2 rad14 strain, at 50.0 µM, hits give high values
# Summary of the method: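 Yeast strain cln2 rad14, bearing defects in cell cycle control and DNA repair, serves as the test system; values reflect growth inhibition compared with vehicle.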
# [5] = NCI Yeast Anticancer Drug Screen. Data for the bub3 strain (AID 167); settings: S. cerevisiae bub3 mutant strain, at 50.0 µM, hits give high values
# Summary of the method: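 Yeast carrying a defined mutation is treated with each compound, and growth is compared with that of vehicle-exposed cells to give inhibition.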
# [6] = NCI Yeast Anticancer Drug Screen. Data for the mlh1 rad18 strain (AID 175); settings: S. cerevisiae mlh1 rad18 strain growth inhibition; at 50.0 µM; hits give high values
# Summary of the method: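 Steps: expose repair-defective yeast to compound; measure growth; express inhibition against vehicle-treated controls.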
Structure (SMILES),growth inhibition [1],growth inhibition [2],growth inhibition [3],growth inhibition [4],growth inhibition [5],growth inhibition [6]
CCCCCCCCCCCCCC(=O)CCCC,-9.7%,-8.4%,2.2%,-22.5%,-2.45%,-18%
N#CCCN(CCC#N)c1ccc(/C=C2\N=C(CN3C(=O)c4ccccc4C3=O)OC2=O)cc1,-20.1%,4.25%,7.05%,11.3%,0.05%,7.55%
Nc1nc(-c2cc(Br)ccc2N=NN2CCOCC2)nc2ccc(Br)cc12,98.8% (active),99.1% (active),99.3% (active),98.8% (active),99% (active),99% (active)
CCCCNc1nc2c(=O)n(C)c(=O)n(C)c2s1,-6.3%,-0.6%,-3.1%,-17.4%,-5.9%,9.75%
CCC1(C)N=C(N)Nc2nc3cc(C)c(C)cc3n21 (stereo unspecified),15.2%,17.7%,25.1%,7.05%,19.9%,21.4%
CCN(CC)c1ccc(N=Nc2ccc(C)cc2)cc1,-6.7%,-22.5%,-12.5%,-0.4%,-15.8%,12.1%
Cc1ccc(S(=O)(=O)Nc2cc3c(cc2NC(=O)C(F)(F)F)-c2ccccc2C3)cc1,52.8%,-9%,38.8%,-7.4%,-1.25%,46%
O=c1cc(O)nc2cn[nH]n12,4.8%,-22.4%,7.65%,13.4%,-3.45%,1.6%
COc1ccc(C2C(Cl)C(=O)N2NC(=O)c2ccccc2O)cc1OC (stereo unspecified),2.85%,-12.1%,-18.6%,15.4%,-22.4%,-34.1%
C[C@]12CCC(=O)C=C1CC[C@@H]1[C@@H]2CC[C@@]2(C)[C@H]1CC[C@]2(O)C(=O)CCC#N,-23.1%,-2.6%,17.1%,-33.4%,-16.8%,13.2%
Clc1ccc(-c2c3nc(c(-c4ccc(Cl)cc4)c4ccc([nH]4)c(-c4ccc(Cl)cc4)c4nc(c(-c5ccc(Cl)cc5)c5ccc2[nH]5)C=C4)C=C3)cc1,-30.6%,-17.9%,-12.4%,15.8%,-14.3%,-18.9%
CCC(C)OC(=Nc1ccccc1)c1ccccc1 (stereo unspecified),-4.05%,5.95%,-4.5%,15.7%,-6.7%,2.4%
COc1ccc(/C=C/C(=O)OCCC(C)C)cc1,3.7%,-16.3%,3.5%,16.9%,-21.2%,-16.7%
CC(=O)/C(C=Nc1c(C)n(C)n(C)c1=O)=C(/O)c1ccccc1,0.15%,4.05%,-10.4%,7.55%,-19.6%,16%
CC1=C(/C=C/C(C)=C/C=C/C(C)=C/C=C/C=C(C)/C=C/C=C(\C)C=O)C(C)(C)CCC1,-18.2%,4.85%,-9.4%,-1.4%,4.75%,0.8%
CS(=O)(=O)C(c1nc2n(c1O)C(=N)N=N2)c1nc2n(c1O)C(=N)N=N2 (stereo unspecified),-3.2%,12.1%,-6.15%,-17.1%,-5.2%,9.8%
COc1cc(OC)c(C2c3cc4c(cc3OC(C)(N3CCCC3)C2C)OCO4)c(OC)c1 (stereo unspecified),4.5%,14.6%,5.25%,-8.65%,9.45%,20.3%
O=[N+]([O-])c1ccc(COP(=O)(O)OCc2ccc([N+](=O)[O-])cc2)cc1,-1.5%,10.9%,13.1%,-9.55%,11.2%,15.4%

Structure (SMILES),growth inhibition [1],growth inhibition [2],growth inhibition [3],growth inhibition [4],growth inhibition [5],growth inhibition [6]
CCCCN1C(=O)C(NC(C)=O)C1COC(C)(C)C (stereo unspecified),-21.9%,-5.2%,-28.4%,-8.65%,-28.1%,-35.5%
O=C1CCC2(CC1)SCCCS2,-0.6%,-21.5%,-16.1%,20.9%,-7.3%,-17.1%
CCOC(=O)Cc1ccc(-c2csc(Nc3ccc(Cl)cc3)n2)cc1,49.9%,22.4%,35%,24.2%,24.8%,48.9%
C=CCC(OC(=O)C=C(C)C)c1ccc2c(c1)OCO2 (stereo unspecified),-23.6%,-31.9%,-6.65%,-5.5%,38.8%,6.3%
CC(C)Cc1cnc(CC(C)C)c(=O)[nH]1,-13.6%,-44.6%,-28.1%,10.8%,-40.2%,-25.9%
N#Cc1c(-c2ccccc2)ssc1=S,31.4%,25.1%,50.4%,-20.8%,11.8%,12.6%
CCCCN(CC)NC(=S)Nc1ccccc1,-9.25%,9.7%,-3.3%,-18.4%,17.9%,5.6%
CC(=O)Nc1ccc2cc(-c3ccc(Cl)cc3)c3nnnn3c2n1,14.3%,4.85%,25.8%,-53.1%,0.9%,17.8%
COc1ccccc1NC(=O)CC(C)=O,7%,-5.9%,7.8%,-11.6%,-15.8%,-8.5%
COC(=O)c1nc2n[nH]c(N)c2c2c1CCCCCCCCCC2,7.35%,15.6%,-5.65%,-13.6%,1.4%,12.1%
CCN1CCC(O)(C(C(=O)O)c2ccccc2)CC1 (stereo unspecified),3.45%,-27%,-35%,-28.8%,-38.7%,2.4%
O=[N+]([O-])/C(C(Cl)=C(Cl)Cl)=C(\SCc1ccccc1)N1CCCCC1,-25.6%,-8.1%,6.75%,19.4%,31.7%,14.6%
Cc1cc(C(=O)O)c2cc(Br)ccc2n1,4.2%,12.3%,15.2%,17.3%,11.2%,-4.5%
CCCCCCCCCCCCCCCCCCNC(=S)/N=C\C(C(=O)Nc1ccccc1C)=C(/C)O,-9.8%,-11.8%,5.85%,0.55%,-21.4%,-5.65%
CCCCN1C(=O)CC2[C@@H]3CCc4cc(OC)ccc4C3CC[C@]2(C)C1=O (stereo partly specified),9.05%,11.6%,16.1%,26.6%,13.8%,14.4%
O=P(O)(O)c1ccc(-c2ccc(P(=O)(O)O)cc2)cc1,-4.7%,2.85%,12.8%,-32.2%,2.3%,-1.75%
O=C(CCCl)Nc1c(Cl)cccc1Cl,10.2%,11.7%,8.9%,18.6%,21.1%,-3.65%
Cc1cc(N=Nc2ccc(N=Nc3ccc(S(=O)(=O)O)cc3)cc2)cc(C(=O)O)c1O,12%,-9.4%,-2.85%,-8%,-19.7%,4.25%
